The supplement of paper PMC10849652
About 8,800 targets were measured; listed, in parts, are those with a hit and a random draw of the rest. About 0.5% of all pairs of compound and target were hits.

Legend:
Assay in all cases: log2 fold change, soluble protein after heating vs DMSO (PISA); higher = thermal stabilisation; K562 lysate, 10 uM; active = over 0.2 and 3.5 SD of the protein, either way, in both replicates (recomputed)
lapatinib = compound: CS(=O)(=O)CCNCc1ccc(-c2ccc3ncnc(Nc4ccc(OCc5cccc(F)c5)c(Cl)c4)c3c2)o1 [lapatinib]
Method in brief: (§1)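 Soluble protein was defined as the supernatant remaining after 21,000xg for 90 min, following pooling of heated aliquots and adjustment to 0.5% NP-40 at 4°C. Before that, crude K562 extract at 1 mg/mL protein in PBS pH 7.4 with 1 mM MgCl2 was treated with 10 μM compound for 30 min and heated for 3 min across 48°C-58°C. Quantification used TMTpro 16plex LC-MS/MS with channel sums equalised, and values are log-two fold changes in thermal stability relative to solvent controls from duplicates.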

pictilisib = compound: CS(=O)(=O)N1CCN(Cc2cc3nc(-c4cccc5[nH]ncc45)nc(N4CCOCC4)c3s2)CC1 [pictilisib]
Method in brief: as §1

crizotinib = compound: C[C@@H](Oc1cc(-c2cnn(C3CCNCC3)c2)cnc1N)c1c(Cl)ccc(F)c1Cl [crizotinib]
Method in brief: as §1

[1] = compound: C[C@H](C1=CC=C(C=C1)C(=O)NC2=C3C=CNC3=NC=C2)N
Method in brief: as §1

duvelisib = compound: C[C@H](Nc1ncnc2nc[nH]c12)c1cc2cccc(Cl)c2c(=O)n1-c1ccccc1 [duvelisib]
Method in brief: as §1

gandotinib = compound: Cc1cc(Nc2cc(CN3CCOCC3)c3nc(C)c(Cc4ccc(Cl)cc4F)n3n2)n[nH]1 [gandotinib]
Method in brief: as §1

tozasertib = compound: Cc1cc(Nc2cc(N3CCN(C)CC3)nc(Sc3ccc(NC(=O)C4CC4)cc3)n2)n[nH]1 [tozasertib]
Method in brief: as §1

doramapimod = compound: Cc1ccc(-n2nc(C(C)(C)C)cc2NC(=O)Nc2ccc(OCCN3CCOCC3)c3ccccc23)cc1 [doramapimod]
Method in brief: as §1

bafetinib = compound: Cc1ccc(NC(=O)c2ccc(CN3CC[C@H](N(C)C)C3)c(C(F)(F)F)c2)cc1Nc1nccc(-c2cncnc2)n1 [bafetinib]
Method in brief: as §1

[2] = compound: Cc1cccc(CC(=O)N2CCc3c2ccc(-c2cn(C)c4ncnc(N)c24)c3F)n1
Method in brief: as §1

nilotinib = compound: Cc1cn(-c2cc(NC(=O)c3ccc(C)c(Nc4nccc(-c5cccnc5)n4)c3)cc(C(F)(F)F)c2)cn1 [nilotinib]
Method in brief: as §1

[3] = compound: Cc1nc(Nc2n[nH]c3c2CN(C(=O)N[C@H](CN(C)C)c2ccccc2)C3(C)C)c2sccc2n1
Method in brief: as §1

dasatinib = compound: Cc1nc(Nc2ncc(C(=O)Nc3c(C)cccc3Cl)s2)cc(N2CCN(CCO)CC2)n1 [dasatinib]
Method in brief: as §1

[4] = compound: Cc1ncc(-c2ccnc(Nc3ccc(S(C)(=O)=O)cc3)n2)n1C(C)C
Method in brief: as §1

[5] = compound: Cn1cc(-c2ccc3c(c2)CCN3C(=O)Cc2cccc(C(F)(F)F)c2)c2c(N)ncnc21
Method in brief: as §1

quisinostat = compound: Cn1cc(CNCC2CCN(c3ncc(C(=O)NO)cn3)CC2)c2ccccc21 [quisinostat]
Method in brief: as §1

tipifarnib = compound: Cn1cncc1[C@@](N)(c1ccc(Cl)cc1)c1ccc2c(c1)c(-c1cccc(Cl)c1)cc(=O)n2C [tipifarnib]
Method in brief: as §1

[6] = compound: NC(=O)Nc1cc(-c2cccc(F)c2)sc1C(=O)N[C@H]1CCCNC1
Method in brief: as §1

[7] = compound: NC(=O)c1cnc(N[C@@H]2CCCC[C@@H]2N)nc1Nc1cccc(-n2nccn2)c1
Method in brief: as §1

[8] = compound: NC1(c2ccc(-c3nc4ccn5c(=O)[nH]nc5c4cc3-c3ccccc3)cc2)CCC1
Method in brief: as §1

Measured: log2 fold change

SCD (UniProt O00767)
active: [1] -0.443
inactive: lapatinib 0.059 | pictilisib 0 | crizotinib -0.08 | duvelisib 0.067 | gandotinib 0.155 | tozasertib 0.065 | doramapimod 0.077 | bafetinib -0.053 | [2] 0.273 | nilotinib -0.007 | [3] -0.017 | dasatinib 0.01 | [4] -0.01 | [5] 0.007 | quisinostat -0.144 | tipifarnib -0.077 | [6] -0.023 | [7] -0.183 | [8] 0.03

RCC1 isoform 2 (UniProt P18754)
inactive: lapatinib -0.018 | pictilisib 0.009 | crizotinib -0.063 | [1] -0.019 | duvelisib 0.017 | gandotinib -0.066 | tozasertib 0.011 | doramapimod -0.017 | bafetinib -0.01 | [2] 0.034 | nilotinib 0.024 | [3] -0.024 | dasatinib -0.071 | [4] 0.021 | [5] 0.034 | quisinostat 0.001 | tipifarnib -0.011 | [6] 0.027 | [7] -0.02 | [8] -0.043

S100A11 (UniProt P31949)
Chain of UniProt P31949 (P31949 whole entry, looked up): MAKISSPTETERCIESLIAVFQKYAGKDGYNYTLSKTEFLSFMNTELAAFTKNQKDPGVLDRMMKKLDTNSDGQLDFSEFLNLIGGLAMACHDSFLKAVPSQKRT
inactive: lapatinib 0.105 | pictilisib 0.006 | crizotinib 0.02 | [1] 0.097 | duvelisib 0.052 | gandotinib -0.042 | tozasertib -0.043 | doramapimod 0.003 | bafetinib -0.039 | [2] -0.032 | nilotinib 0.067 | [3] 0.007 | dasatinib 0.013 | [4] 0.056 | [5] -0.02 | quisinostat 0.05 | tipifarnib 0.041 | [6] -0.033 | [7] 0 | [8] -0.006

SCML2 (UniProt Q9UQR0)
Chain of UniProt Q9UQR0 (Q9UQR0 whole entry, looked up): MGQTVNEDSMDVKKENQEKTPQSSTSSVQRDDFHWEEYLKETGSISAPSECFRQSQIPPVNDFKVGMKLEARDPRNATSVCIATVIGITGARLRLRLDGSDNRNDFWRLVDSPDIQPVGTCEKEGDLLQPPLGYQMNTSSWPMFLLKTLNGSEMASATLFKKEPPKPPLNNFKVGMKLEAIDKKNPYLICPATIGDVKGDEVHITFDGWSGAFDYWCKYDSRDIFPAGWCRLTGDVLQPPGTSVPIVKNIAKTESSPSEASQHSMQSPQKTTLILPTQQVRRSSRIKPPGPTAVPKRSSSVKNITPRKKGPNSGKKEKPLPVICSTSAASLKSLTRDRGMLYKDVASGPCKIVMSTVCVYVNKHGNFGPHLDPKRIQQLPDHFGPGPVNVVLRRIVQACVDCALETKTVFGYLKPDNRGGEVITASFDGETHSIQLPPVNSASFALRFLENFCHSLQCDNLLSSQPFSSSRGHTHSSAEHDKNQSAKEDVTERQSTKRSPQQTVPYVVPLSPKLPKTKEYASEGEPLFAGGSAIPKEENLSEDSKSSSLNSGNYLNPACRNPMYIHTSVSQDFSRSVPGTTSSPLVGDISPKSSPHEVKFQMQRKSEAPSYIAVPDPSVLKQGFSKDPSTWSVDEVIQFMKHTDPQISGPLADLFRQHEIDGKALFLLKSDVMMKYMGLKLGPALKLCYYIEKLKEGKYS
inactive: lapatinib 0.035 | pictilisib -0.027 | crizotinib -0.022 | [1] 0.034 | duvelisib 0.006 | gandotinib -0.045 | tozasertib 0.029 | doramapimod 0 | bafetinib -0.017 | [2] -0.014 | nilotinib 0.042 | [3] 0.004 | dasatinib -0.014 | [4] -0.06 | [5] 0.027 | quisinostat 0.007 | tipifarnib 0.065 | [6] 0.048 | [7] 0.012 | [8] -0.022

RALGAPA1 isoform 6 (UniProt Q6GYQ0)
inactive: lapatinib -0.075 | pictilisib -0.157 | crizotinib 0.036 | duvelisib 0.074 | gandotinib 0.257 | tozasertib -0.006 | doramapimod 0.062 | bafetinib -0.026 | [2] 0.321 | nilotinib -0.05 | [3] -0.044 | dasatinib -0.018 | [4] -0.066 | [5] 0.071 | quisinostat -0.15 | tipifarnib 0.019 | [6] 0.039 | [7] 0.052 | [8] -0.08
active: [1] -0.28

RAP1B (UniProt P61224)
active: [1] 0.215
inactive: lapatinib 0.009 | pictilisib -0.006 | crizotinib 0.008 | duvelisib -0.045 | gandotinib -0.036 | tozasertib 0 | doramapimod 0.017 | bafetinib 0.17 | [2] -0.021 | nilotinib 0.032 | [3] 0 | dasatinib 0.045 | [4] 0.027 | [5] -0.002 | quisinostat -0.007 | tipifarnib -0.034 | [6] -0.007 | [7] -0.029 | [8] -0.025

RALGAPB (UniProt Q86X10)
Chain of UniProt Q86X10 (Q86X10 whole entry, looked up): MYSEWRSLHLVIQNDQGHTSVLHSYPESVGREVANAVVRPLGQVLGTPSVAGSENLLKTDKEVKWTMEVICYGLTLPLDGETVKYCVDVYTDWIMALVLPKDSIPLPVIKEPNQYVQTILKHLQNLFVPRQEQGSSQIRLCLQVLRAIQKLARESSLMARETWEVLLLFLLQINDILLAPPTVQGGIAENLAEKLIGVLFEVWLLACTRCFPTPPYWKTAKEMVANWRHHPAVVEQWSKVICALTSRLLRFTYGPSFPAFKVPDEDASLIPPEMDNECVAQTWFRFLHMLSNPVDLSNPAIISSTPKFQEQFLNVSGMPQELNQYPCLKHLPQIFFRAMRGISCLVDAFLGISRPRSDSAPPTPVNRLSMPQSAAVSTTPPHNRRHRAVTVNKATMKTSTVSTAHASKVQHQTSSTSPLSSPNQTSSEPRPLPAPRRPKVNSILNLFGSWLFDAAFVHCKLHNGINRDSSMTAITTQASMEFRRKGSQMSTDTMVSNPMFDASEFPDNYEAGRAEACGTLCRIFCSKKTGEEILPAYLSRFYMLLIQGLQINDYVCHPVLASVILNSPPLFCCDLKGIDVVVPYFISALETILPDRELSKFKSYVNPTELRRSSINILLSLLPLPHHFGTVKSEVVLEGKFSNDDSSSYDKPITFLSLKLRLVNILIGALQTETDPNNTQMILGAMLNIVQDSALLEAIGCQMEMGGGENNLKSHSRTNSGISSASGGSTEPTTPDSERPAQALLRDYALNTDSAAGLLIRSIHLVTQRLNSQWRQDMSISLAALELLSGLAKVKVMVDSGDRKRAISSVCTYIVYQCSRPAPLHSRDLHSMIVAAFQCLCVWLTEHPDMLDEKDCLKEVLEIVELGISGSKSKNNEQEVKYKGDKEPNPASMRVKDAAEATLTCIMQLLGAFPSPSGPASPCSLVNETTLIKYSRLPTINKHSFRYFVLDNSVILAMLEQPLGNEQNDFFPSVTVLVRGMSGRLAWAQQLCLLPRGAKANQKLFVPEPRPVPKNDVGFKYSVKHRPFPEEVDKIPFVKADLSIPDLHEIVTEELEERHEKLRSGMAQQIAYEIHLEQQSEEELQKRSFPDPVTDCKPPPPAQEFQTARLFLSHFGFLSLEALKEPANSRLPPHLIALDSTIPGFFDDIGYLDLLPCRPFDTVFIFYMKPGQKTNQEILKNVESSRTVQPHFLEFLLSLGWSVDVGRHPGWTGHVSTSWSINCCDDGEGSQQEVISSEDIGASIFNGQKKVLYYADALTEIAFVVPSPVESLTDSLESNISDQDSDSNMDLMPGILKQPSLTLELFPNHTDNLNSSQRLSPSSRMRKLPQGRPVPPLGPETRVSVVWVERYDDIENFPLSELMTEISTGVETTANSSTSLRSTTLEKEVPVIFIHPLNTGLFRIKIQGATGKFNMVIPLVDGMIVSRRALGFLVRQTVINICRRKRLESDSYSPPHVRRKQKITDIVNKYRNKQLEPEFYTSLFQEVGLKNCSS
inactive: lapatinib 0.021 | pictilisib -0.062 | crizotinib -0.088 | [1] -0.09 | duvelisib 0.103 | gandotinib -0.06 | tozasertib 0.062 | doramapimod 0.046 | bafetinib -0.043 | [2] 0.103 | nilotinib -0.022 | [3] 0.029 | dasatinib -0.026 | [4] 0.026 | [5] 0.015 | quisinostat -0.048 | tipifarnib -0.021 | [6] 0.053 | [7] -0.019 | [8] -0.044

SCO1 (UniProt O75880)
Chain of UniProt O75880 (O75880 whole entry, looked up): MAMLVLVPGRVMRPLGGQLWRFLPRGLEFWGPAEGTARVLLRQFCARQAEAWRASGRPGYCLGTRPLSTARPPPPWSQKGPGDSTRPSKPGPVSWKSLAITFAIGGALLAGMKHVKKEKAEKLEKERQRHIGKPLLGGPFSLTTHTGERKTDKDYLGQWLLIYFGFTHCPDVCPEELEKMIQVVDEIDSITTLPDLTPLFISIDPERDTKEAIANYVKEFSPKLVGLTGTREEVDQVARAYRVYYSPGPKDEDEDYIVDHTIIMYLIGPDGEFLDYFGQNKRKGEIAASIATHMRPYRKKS
inactive: lapatinib 0.021 | pictilisib -0.046 | crizotinib -0.046 | [1] -0.022 | duvelisib -0.014 | gandotinib 0.047 | tozasertib 0.01 | doramapimod 0.026 | bafetinib 0.048 | [2] 0.073 | nilotinib 0.046 | [3] 0.029 | dasatinib 0.001 | [4] -0.095 | [5] 0 | quisinostat -0.13 | tipifarnib -0.108 | [6] -0.033 | [7] 0.029 | [8] 0.001

RABEPK (UniProt Q7Z6M1)
Chain of UniProt Q7Z6M1 (Q7Z6M1 whole entry, looked up): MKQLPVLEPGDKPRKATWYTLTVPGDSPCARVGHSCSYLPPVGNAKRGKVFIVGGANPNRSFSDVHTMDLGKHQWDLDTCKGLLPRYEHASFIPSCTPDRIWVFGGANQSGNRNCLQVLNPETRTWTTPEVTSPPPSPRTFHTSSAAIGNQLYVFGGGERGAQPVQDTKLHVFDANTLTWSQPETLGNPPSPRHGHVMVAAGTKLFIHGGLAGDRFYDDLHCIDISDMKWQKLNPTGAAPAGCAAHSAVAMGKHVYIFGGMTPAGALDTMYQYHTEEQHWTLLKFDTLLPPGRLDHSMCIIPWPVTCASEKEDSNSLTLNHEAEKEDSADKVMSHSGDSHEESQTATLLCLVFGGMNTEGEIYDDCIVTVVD
inactive: lapatinib 0.003 | pictilisib -0.016 | crizotinib -0.008 | [1] -0.069 | duvelisib 0.018 | gandotinib 0.007 | tozasertib -0.033 | doramapimod 0.005 | bafetinib 0.024 | [2] 0.04 | nilotinib -0.003 | [3] 0.005 | dasatinib 0.005 | [4] -0.01 | [5] 0.012 | quisinostat 0.004 | tipifarnib 0.007 | [6] -0.018 | [7] 0.013 | [8] 0.002

RAB27A (UniProt P51159)
inactive: lapatinib 0.013 | pictilisib -0.008 | crizotinib 0.026 | duvelisib -0.009 | gandotinib -0.081 | tozasertib 0.024 | doramapimod -0.034 | bafetinib 0.038 | [2] -0.054 | nilotinib -0.018 | [3] 0.02 | dasatinib 0.022 | [4] -0.059 | [5] 0.003 | quisinostat 0.037 | tipifarnib 0.038 | [6] -0.024 | [7] 0.014 | [8] 0.021
active: [1] 0.563

RNF213, A0A0A0MTC1
inactive: lapatinib -0.012 | pictilisib -0.014 | crizotinib -0.064 | [1] -0.043 | duvelisib 0.008 | gandotinib -0.123 | tozasertib 0.043 | doramapimod 0.033 | bafetinib -0.066 | [2] 0.052 | nilotinib 0.015 | [3] -0.016 | dasatinib -0.027 | [4] -0.019 | [5] 0.035 | quisinostat -0.033 | tipifarnib 0.001 | [6] 0.071 | [7] 0.015 | [8] -0.016

RTN4IP1 (UniProt Q8WWV3)
Chain of UniProt Q8WWV3 (Q8WWV3 whole entry, looked up): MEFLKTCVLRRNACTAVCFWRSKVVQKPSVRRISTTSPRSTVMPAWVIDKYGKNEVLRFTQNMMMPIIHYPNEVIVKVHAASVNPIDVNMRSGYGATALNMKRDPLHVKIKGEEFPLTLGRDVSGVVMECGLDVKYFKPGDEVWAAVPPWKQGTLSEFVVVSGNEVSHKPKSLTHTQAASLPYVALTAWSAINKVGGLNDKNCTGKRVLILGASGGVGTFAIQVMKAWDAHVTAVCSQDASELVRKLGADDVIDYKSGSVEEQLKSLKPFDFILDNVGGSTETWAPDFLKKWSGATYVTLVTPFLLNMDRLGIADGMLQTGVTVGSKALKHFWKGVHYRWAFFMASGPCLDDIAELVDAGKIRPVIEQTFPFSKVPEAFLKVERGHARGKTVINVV
active: [3] -0.34
inactive: lapatinib -0.02 | pictilisib 0.017 | crizotinib -0.021 | [1] 0.056 | duvelisib 0.072 | gandotinib -0.057 | tozasertib 0.009 | doramapimod -0.016 | bafetinib 0.059 | [2] -0.048 | nilotinib -0.056 | dasatinib -0.046 | [4] -0.259 | [5] 0.028 | quisinostat -0.033 | tipifarnib 0.245 | [6] -0.055 | [7] -0.012 | [8] 0.148

RAPGEF2, A0A2R8YGD3
active: [1] -0.431
inactive: lapatinib -0.014 | pictilisib 0.015 | crizotinib 0.024 | duvelisib 0.018 | gandotinib 0.038 | tozasertib 0.014 | doramapimod -0.039 | bafetinib -0.171 | [2] 0.266 | nilotinib -0.032 | [3] 0.027 | dasatinib 0.052 | [4] -0.036 | [5] 0.008 | quisinostat -0.018 | tipifarnib -0.017 | [6] 0.054 | [7] -0.02 | [8] 0.024

RAB8B (UniProt Q92930)
Chain of UniProt Q92930 (Q92930 whole entry, looked up): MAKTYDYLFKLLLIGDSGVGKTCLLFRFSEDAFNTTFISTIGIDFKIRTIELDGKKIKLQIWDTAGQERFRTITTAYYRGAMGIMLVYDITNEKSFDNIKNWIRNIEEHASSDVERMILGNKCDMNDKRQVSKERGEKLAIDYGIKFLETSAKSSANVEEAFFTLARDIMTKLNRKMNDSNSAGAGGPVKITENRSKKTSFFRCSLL
inactive: lapatinib 0.065 | pictilisib -0.018 | crizotinib 0.034 | [1] 0.037 | duvelisib 0.098 | tozasertib 0.003 | doramapimod -0.013 | bafetinib 0.088 | [2] -0.079 | nilotinib -0.136 | [3] -0.011 | dasatinib -0.038 | [4] -0.033 | [5] -0.096 | quisinostat -0.035 | tipifarnib 0.075 | [6] 0.019 | [7] 0.099 | [8] 0.029
active: gandotinib -0.289

RPS9 (UniProt P46781)
active: [1] 0.244
inactive: lapatinib -0.012 | pictilisib 0.009 | crizotinib 0.061 | duvelisib 0.006 | gandotinib -0.087 | tozasertib 0.016 | doramapimod -0.023 | bafetinib 0.034 | [2] -0.07 | nilotinib 0.001 | [3] -0.023 | dasatinib 0.067 | [4] -0.039 | [5] 0.023 | quisinostat 0.141 | tipifarnib 0.022 | [6] -0.037 | [7] -0.015 | [8] 0.039

RAD54L2 (UniProt Q9Y4B4)
Chain of UniProt Q9Y4B4 (Q9Y4B4 whole entry, looked up): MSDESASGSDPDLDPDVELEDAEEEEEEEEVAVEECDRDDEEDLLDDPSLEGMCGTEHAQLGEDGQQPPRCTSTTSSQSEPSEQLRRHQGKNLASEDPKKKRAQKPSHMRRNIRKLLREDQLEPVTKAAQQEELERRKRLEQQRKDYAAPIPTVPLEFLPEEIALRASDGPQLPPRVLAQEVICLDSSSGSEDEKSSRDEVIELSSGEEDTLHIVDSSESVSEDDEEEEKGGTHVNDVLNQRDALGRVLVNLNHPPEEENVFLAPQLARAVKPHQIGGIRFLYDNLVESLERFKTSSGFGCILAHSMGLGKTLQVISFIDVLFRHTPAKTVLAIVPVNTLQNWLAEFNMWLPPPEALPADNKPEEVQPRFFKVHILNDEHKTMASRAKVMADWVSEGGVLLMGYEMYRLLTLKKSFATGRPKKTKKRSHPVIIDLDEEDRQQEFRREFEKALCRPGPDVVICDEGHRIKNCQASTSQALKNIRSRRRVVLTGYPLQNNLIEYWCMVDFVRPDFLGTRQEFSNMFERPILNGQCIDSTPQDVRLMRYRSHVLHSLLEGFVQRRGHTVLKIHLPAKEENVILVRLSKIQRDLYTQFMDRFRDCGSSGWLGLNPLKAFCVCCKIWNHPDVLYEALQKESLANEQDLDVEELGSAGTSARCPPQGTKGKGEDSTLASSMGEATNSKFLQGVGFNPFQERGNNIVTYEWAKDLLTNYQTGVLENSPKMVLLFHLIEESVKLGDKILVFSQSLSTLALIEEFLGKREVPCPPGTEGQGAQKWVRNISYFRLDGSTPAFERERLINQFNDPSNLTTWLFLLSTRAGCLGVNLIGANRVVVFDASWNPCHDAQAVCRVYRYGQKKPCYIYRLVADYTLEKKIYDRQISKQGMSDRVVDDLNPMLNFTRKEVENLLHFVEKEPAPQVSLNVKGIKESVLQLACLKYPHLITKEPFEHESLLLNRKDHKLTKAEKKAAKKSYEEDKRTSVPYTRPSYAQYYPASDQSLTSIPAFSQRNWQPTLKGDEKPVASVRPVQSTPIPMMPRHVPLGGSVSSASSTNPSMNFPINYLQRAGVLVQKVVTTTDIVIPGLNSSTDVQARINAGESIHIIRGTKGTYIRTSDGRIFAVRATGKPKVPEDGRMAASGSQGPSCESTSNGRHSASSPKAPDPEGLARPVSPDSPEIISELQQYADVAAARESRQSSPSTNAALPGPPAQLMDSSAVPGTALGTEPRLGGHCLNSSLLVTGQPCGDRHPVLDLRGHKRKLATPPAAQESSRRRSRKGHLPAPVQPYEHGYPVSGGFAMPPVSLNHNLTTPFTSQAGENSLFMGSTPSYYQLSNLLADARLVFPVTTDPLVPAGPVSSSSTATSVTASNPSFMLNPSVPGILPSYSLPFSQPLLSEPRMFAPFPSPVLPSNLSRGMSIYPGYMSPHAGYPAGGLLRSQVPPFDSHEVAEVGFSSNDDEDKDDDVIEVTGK
inactive: lapatinib -0.209 | pictilisib -0.018 | crizotinib -0.037 | [1] -0.174 | duvelisib 0.026 | gandotinib -0.163 | tozasertib -0.166 | doramapimod -0.02 | bafetinib -0.095 | [2] 0.067 | nilotinib -0.037 | [3] -0.03 | dasatinib -0.053 | [4] -0.047 | [5] -0.15 | quisinostat -0.009 | tipifarnib -0.105 | [6] -0.013 | [7] 0.035 | [8] -0.091
